Assay results as given in PubChem BioAssay (EPA / NIEHS).
Activity calls are given as the source filed them. How the source made its calls: active means hit-call score of the fitted dose curve at least 0.9, where 1 is the maximum; inactive means score below 0.9.

read-out: Fatty Acid-Binding Protein 1 (FABP1), FABP1 (gene 2168); test: LTEA_HepaRG_FABP1: Life Technologies and Expression Analysis (LTEA) Assay for Fatty Acid-Binding Protein 1 (FABP1) using HepaRG (AID 2283494); details: mRNA level, 48 h; actives raise or lower the signal
Method: LTEA_HepaRG is a cell based, multiplexed-readout assay that uses HepaRG, a human liver cell line, with measurements taken at 48 hours after chemical dosing on a 96-well plate.LTEA_HepaRG_FABP1 is one of 102 assay component(s) measured in the LTEA HepaRG cell culture assay. It is a marker of Steatosis.Data from the assay component LTEA_HepaRG_FABP1 was analyzed into 1 endpoint. This assay endpoint, LTEA_HepaRG_FABP1, was analyzed with bidirectional fitting relative to DMSO as the negative control and baseline of activity. Using a type of inducible reporter, measures of mRNA induction for gain or loss-of-signal activity can be used to understand regulation of transcription factor activity. To generalize the intended target to other relatable targets, this assay endpoint is annotated to the transporter intended target family, where the subfamily is fatty acid carrier protein.
A total of 1060 chemcials from the ToxCast library were tested in eight-point concentration-response experiments. Cell culture and cytotoxicity assays were conducted at Thermo Fisher Scientific's Custom Services facility (Madison, WI). A single lot of human HepaRG cells (Thermo Fisher Scientific, Frederick, MD) was used for the cell culture experiments. 96-well format collagen type I coated plates of human HepaRG cells were prepared using established methods. Briefly, cryopreserved HepaRG cells were thawed, plated at a density of approximately 100,000 cells/well in HepaRG Thaw, Plate, and General Purpose media (HPRG770, Thermo Fisher Scientific), and incubated for 48 hours. 0.5% DMSO was selected as vehicle control to balance the requisite need of DMSO in HepaRG cultures to maintain differentiation (for example, baseline metabolism, proportions of hepatocytes vs. cholangiocytes), while enabling further hepatic receptor pathway activation (for example, PXR and CAR) in response to chemical exposure. 48 hours after plating, the culture medium was replaced with HepaRG Serum-Free Incudtion Media. Cells were exposed to each test chemical in duplicate and maintained in CO2 incubators for another 48 hours. Chemical plates were thawed to room temperature and 200x concentrations of treatment groups were prepared. 8-point conentration-reponse curves were made with the highest exposure at 100 uM, followed by half-log dilutions, all in 0.5% DMSO. Each test plate contained variouse controls, induction positive controls (1mM phenobarbital), cytotoxicity positive controls ([…] aflatoxin B1), vehicle controls (0.5% DMSO), and total lysis controls (0.5% DMSO). Cell morphology images were taken using an Essen IncuCyte FLR automated microscope, with six 96-well plates imaged in about 24 minutes. Images were captured and exported and JPEG files. Spent culture media was transfered to black-well plates for the LDH assay, and remaining media was sorted at -80 C for later use. Cells were treated with RLT buffer and frozen until shipped for gene expression analysis. Total RNA was isolated from the cell suspension in 75 uL of Buffer RLT (Qiagen, Germantown, MD 20874) by Quintiles/Expression Analysis (Durham, NC) using a custom isolation procedure. Total RNA from each plate well was transferred to a preamplification plate. Fluidigm's 96.96 Dynamic ArrayTM (Fluidigm, Amsterdam, the Netherlands) technology was used for gene expression analyses by quantitative reverse transcription polymerase chain reaction (qRT-PCR, performed by Quintiles/Expression Analysis, Durham, NC)89. Standard TaqManTM Assays (Applied Biosystems/ThermoFisher Scientific, Foster City, CA) were used to assess the expression of 93 genes selected based on their selectivity and sensitivity to important hepatic receptors known to be modulated by environmental chemicals; importance in human hepatocyte functionality; and hepatotoxicity. […]

Structure (SMILES) | outcome | AC50
OCC(CO)(CO)CO | inactive | 
O=C(O)[C@H](O)[C@@H](O)C(=O)O | inactive | 
CC1(C)C(=O)N(Cl)C(=O)N1Cl | inactive | 
C[C@@H](Oc1ccc(CNC(=O)c2cccnc2Oc2ccc3c(c2)OCO3)c(F)c1)C(=O)O |  | 50 µM (active)
OC[C@H]1O[C@@H]2O[C@H]3[C@H](O)[C@@H](O)[C@@H](O[C@H]4[C@H](O)[C@@H](O)[C@@H](O[C@H]5[C@H](O)[C@@H](O)[C@@H](O[C@H]6[C@H](O)[C@@H](O)[C@@H](O[C@H]7[C@H](O)[C@@H](O)[C@@H](O[C@H]1[C@H](O)[C@H]2O)O[C@@H]7CO)O[C@@H]6CO)O[C@@H]5CO)O[C@@H]4CO)O[C@@H]3CO | inactive | 
CCCCOC(=O)c1ccccc1 |  | 12.1 µM (active)
c1ccc2ncccc2c1 | inactive | 
Cc1ncc([C@@H](CCCCCCc2ccc3c(n2)NCCC3)CC(=O)O)cn1 | inactive | 
O=S1(=O)CCCO1 | inactive | 
CCCCCCCCCC | inactive | 
O=C1CN(N=Cc2ccc([N+](=O)[O-])o2)C(=O)N1 |  | 41.9 µM (active)
CCCCCCCCN(C)C | inactive | 
Cn1cc[nH]c1=S | inactive | 
c1ccc2c(c1)-c1cccc3c1c-2cc1ccccc13 |  | 19.1 µM (active)
NC(=O)N(O)[C@@H]1COc2cc(OCc3ccccc3)ccc21 | inactive | 
CCOC(N)=O | inactive | 
O=C(NO)C1(NS(=O)(=O)c2ccc(Oc3ccc(F)cc3)cc2)CCOCC1 |  | 50 µM (active)
Cc1ccc(S(=O)(=O)NC(=O)NN2CCCCCC2)cc1 | inactive | 
c1ccc2cc3ccccc3cc2c1 | inactive | 
O=S(=O)(O)c1ccc(N=Nc2c(O)ccc3cc(S(=O)(=O)O)ccc23)cc1 | inactive | 

Structure (SMILES) | outcome | AC50
CCCC(CCC)C(=O)O | inactive | 
NC(=O)N1c2ccccc2C=Cc2ccccc21 | inactive | 
CCCCC(CC)C(=O)OCCOCCOCCOC(=O)C(CC)CCCC (stereo not given) | inactive | 
CCn1nc(C)c2c1C(=O)NCC(c1ccc(O)cc1)=N2 | inactive | 
OCCOCCOCCO | inactive | 
Cc1nc(-c2ccccn2)ncc1C(=O)Nn1cc(C)c2cc(F)ccc21 |  | 6.97 µM (active)
NC(=O)NN=Cc1ccc([N+](=O)[O-])o1 |  | 25.7 µM (active)
CCCCCCCC1CCC(=O)O1 (stereo not given) | inactive | 
COc1cc2c(c(OC)c1OC)-c1ccc(OC)c(=O)cc1[C@@H](NC(C)=O)CC2 |  | 0.106 µM (active)
C[C@]12C=CC(=O)C=C1CC[C@H]1[C@@H]3C[C@@H](O)[C@](O)(C(=O)CO)[C@@]3(C)C[C@H](O)[C@@]12F | inactive | 
CCc1ccc(O)c(C(C)(C)C)c1 | inactive | 
OC[C@H]1O[C@@](CO)(O[C@H]2O[C@H](CO)[C@@H](O)[C@H](O)[C@H]2O)[C@@H](O)[C@@H]1O | inactive | 
NNC(=O)c1ccncc1 | inactive | 
C=CN1CCCC1=O | inactive | 
CC(C)CC(C)O (stereo not given) | inactive | 
CCCCCCCCCCCCCCO | inactive | 
CCCCCCCC/C=C\CCCCCCCC(=O)OC[C@@H](O)[C@H]1OC[C@H](O)[C@H]1O | inactive | 
CCCCCCCCCCCCCCCCOS(=O)(=O)O | inactive | 
C=CCc1cc(S(=O)(=O)c2ccc(O)c(CC=C)c2)ccc1O |  | 86.8 µM (active)
CCCOc1ccc(S(=O)(=O)N2CCN(CC)CC2)cc1-c1nc2c(CC)n(Cc3ccccn3)nc2c(=O)[nH]1 |  | 12.1 µM (active)
